# Source: PubChem BioAssay (NCATS)
# Results filed as inconclusive are left out. A call without a number means that no potency is given here. Calls of active or inactive are those of the source. The call rests on the fitted dose curve; in most records, active means well fitted inhibition curve with a large enough effect; inconclusive means small, poorly fitted or top-dose-only effect; inactive means flat fitted curve, though single readings scatter.
# Target: Calcium and integrin-binding protein 1 (Homo sapiens) (UniProt Q99828)
# Assay: Primary qHTS for Identification of Calcium Integrin Binding Protein 1 (CIB1) Competitor (AID 1508620); further: top concentration of the series differs between compounds
# Conditions: CIB1-GST / FITC-alphaIIb peptide fluorescence polarization; series mostly up to 114 µM
# Summary of the method: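 Fluorescence polarization competition: GST-tagged CIB1 (1 uM final) preincubated with compound 15 min at room temperature, then FITC-labelled alphaIIb peptide (100 nM final) added. After 15 min at room temperature, polarization read at Ex 480/Em 540.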
# Chain of Calcium and integrin-binding protein 1 (Homo sapiens) (Q99828 whole entry, looked up): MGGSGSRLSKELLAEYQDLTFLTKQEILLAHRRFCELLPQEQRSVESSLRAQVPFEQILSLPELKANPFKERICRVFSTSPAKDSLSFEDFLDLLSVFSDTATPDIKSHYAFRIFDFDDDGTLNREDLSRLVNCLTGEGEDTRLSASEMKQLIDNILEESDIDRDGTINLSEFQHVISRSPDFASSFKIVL
row,SMILES,Potency
1,C[C@H](NC(c1cccc2[nH]c(=O)c(=O)[nH]c12)P(=O)(O)O)c1ccc(Br)cc1 (some centres undefined),inactive
2,O=C(O)[C@@H]1C[C@H]2C[C@@H](CCc3nn[nH]n3)CC[C@H]2CN1,inactive
3,C[C@@H](O)[C@H](NC(=O)c1ccc(C#Cc2ccc(CN3CCOCC3)cc2)cc1)C(=O)NO,inactive
4,Cc1noc(-c2ccc(-c3ccc(CC(=O)O)cc3)cc2)c1NC(=O)O[C@H](C)c1ccccc1,inactive
5,COC(=O)C1=CO[C@@H](O[C@@H]2O[C@H](CO)[C@@H](O)[C@H](O)[C@H]2O)[C@@H]2C(COC(C)=O)=C[C@H](O)[C@H]12,inactive
6,O=C(NCC(O)CO)c1ccncc1Nc1ccc(I)cc1F (centres undefined),inactive
7,CN(C)C/C=C/C(=O)Nc1cc2c(Nc3ccc(F)c(Cl)c3)ncnc2cc1OC1CCOC1 (centres undefined),inactive
8,O=S(=O)(NCC1CC1)c1ccc(Nc2nccc(N3CCCc4cc(O)ccc43)n2)cc1,inactive
9,Oc1ccc(CNc2ccccc2F)c2cccnc12,inactive
10,C=C(C(=O)OC)C1C(O)CC2(C)C(O)CCC(=O)C2C1O (centres undefined),inactive
11,C/C1=C\C[C@]2(C)C(=O)C(O)=C([C@H](C)CO)[C@H]2C/C=C(\C)[C@@H](O)CC/C(C)=C/CC1,inactive
12,Cn1cc(-c2ccc3nnc(Sc4ccc5nn(C)cc5c4)n3n2)cn1,inactive
13,COc1cc(/C=C/C=O)cc(OC)c1O[C@@H]1O[C@H](CO)[C@@H](O)[C@H](O)[C@H]1O,inactive
14,COC(=O)C1=CO[C@@H](O[C@@H]2O[C@H](CO)[C@@H](O)[C@H](O)[C@H]2O)[C@@H]2[C@@](C)(O)[C@@H](OC(=O)/C=C/c3ccc(O)cc3)C[C@]12O,inactive
15,C=C[C@]1(C)C[C@H](O)[C@@H]2[C@H](OC(=O)[C@@H]2C)C1/C(C)=C/O[C@@H]1O[C@H](CO)[C@@H](O)[C@H](O)[C@H]1O (some centres undefined),inactive
16,CC(C)CN(C[C@@H](O)[C@H](Cc1ccccc1)NC(=O)O[C@@H]1CO[C@H]2OCC[C@H]21)S(=O)(=O)c1ccc(N)cc1,inactive
17,CC1=CC(=O)CC(C)(C)C1CCC(C)O[C@@H]1O[C@H](CO[C@@H]2OC[C@@H](O)[C@H](O)[C@H]2O)[C@@H](O)[C@H](O)[C@H]1O (some centres undefined),inactive
18,O=C1CC2(CCCC2)[C@H](O)C(=O)N1CCCCN1CCN(c2ncccn2)CC1,inactive
19,O=C1CCC(=O)N(O)CCCCCNC(=O)CCC(=O)N(O)CCOCCNC(=O)CCC(=O)N(O)CCCCCN1,inactive
20,C[C@@H]1O[C@@H](O[C@H]2[C@@H](OC(=O)[C@]34CCC(C)(C)CC3C3=CCC5[C@@]6(C)C[C@H](O)[C@H](O[C@@H]7O[C@H](C(=O)O)[C@@H](O)[C@H](O)[C@H]7O)[C@@](C)(C(=O)O)C6CC[C@@]5(C)[C@]3(C)CC4)OC[C@H](O)[C@@H]2O)[C@H](O)[C@H](O)[C@H]1O[C@@H]1OC[C@@H](O)[C@H](O)[C@H]1O (some centres undefined),inactive
21,CCOC(=O)CCN(C(=O)c1ccc2c(c1)nc(CNc1ccc(C(=N)N)cc1)n2C)c1ccccn1,inactive
22,C[C@@H]1O[C@@H](O[C@H]2[C@H](O[C@H]3CC[C@@]4(C)C(CC[C@]5(C)C4C=C[C@]46OC[C@@]7(CCC(C)(C)C[C@H]74)[C@@H](O)C[C@]65C)[C@]3(C)CO)O[C@H](CO)[C@@H](O)[C@@H]2O[C@@H]2O[C@H](CO)[C@@H](O[C@@H]3O[C@@H](C)[C@H](O)[C@@H](O)[C@H]3O)[C@H](O)[C@H]2O)[C@H](O)[C@H](O)[C@H]1O (some centres undefined),inactive
23,CN1CCN(C(=O)c2ccc3cc(CCNc4ncnc5ccc(C#N)cc45)ccc3c2)CC1,inactive
24,O=C(OC[C@@]1(O)CO[C@@H](O[C@H]2[C@H](Oc3ccc(O)cc3)O[C@H](CO)[C@@H](O)[C@@H]2O)[C@@H]1O)c1ccc(O)cc1,inactive
25,O=C(O)Cc1cn(C2OCC(O)C(O)C2O[C@@H]2O[C@H](CO)[C@@H](O)[C@H](O)[C@H]2O)c2ccccc12 (some centres undefined),inactive
26,COC(=O)c1ccc(OC(CO)C(O)c2ccc(O)c(OC)c2)c(OC)c1 (centres undefined),inactive
27,CC(C)c1ccc(CO)cc1O[C@@H]1O[C@H](CO)[C@@H](O)[C@H](O)[C@H]1O,inactive
28,Cc1cc(C(=O)Nc2cccc(C(=O)Nc3cccc(C(F)(F)F)c3)c2)on1,inactive
29,COC(=O)CCc1cc2ccoc2c(OC)c1O[C@@H]1O[C@H](CO)[C@@H](O)[C@H](O)[C@H]1O,inactive
